Laboratory results: PubChem BioAssay
Active and inactive are the calls of the source.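 Rule for the calls, unless noted: active = fluorescence slope higher than the sample average by over 3 SD (cut at about -0.22 in these data, passing the limit was not always enough); inactive = the rest.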

Tests used:
[1] = inhibitors of TNFa-induced NFkB p65 translocation, primary screen, imaging, HUVEC, MLSMR starter and 10KST1 sets (AID 438;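 active = inhibition above 20% together with a positive visual image hit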;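 note: compound added about 3h40 before a 20 min TNFalpha stimulation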;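 for inhibition: signal is the nuclear over cytoplasmic p65 intensity ratio per well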); conditions: HUVEC TNFa-induced p65 nuclear translocation; cell count: measured here: nuclei count (cytotoxicity indicator), at 2.08 µM unless noted; inhibition: at 2 µM, stronger effect = higher value unless noted
[2] = inhibitors of E-selectin induction by TNFa, primary screen, imaging, HUVEC, immunofluorescence, MLSMR starter and 10KST1 sets (AID 487;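 active = visually confirmed hit in the image check and inhibition above 20%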;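 for inhibition: signal is fraction of cell area covered by stained E-selectin grains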;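 for nuclei count: 100% = median nuclei count of all wells on the same plate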); conditions: HUVEC TNFalpha-induced E-selectin immunofluorescence imaging, at 2 µM; inhibition: stronger effect = higher value; nuclei count: measured here: cell number, toxicity
[3] = DUSP6 inhibitors restoring Erk phosphorylation by chemical complementation, primary imaging in DUSP6-transfected HeLa (AID 609;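 active = compounds giving at least 50% inhibition in the cell-based MKP-3 phosphatase rescue imaging test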;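 for inhibition: phospho-Erk level distribution per well compared with pooled transfected vehicle control wells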); conditions: HeLa MKP-3 transfected, phospho-Erk imaging KS statistic, at 10 µM
[4] = target: Dual specificity protein phosphatase 6 (Homo sapiens) (UniProt Q16828); test: as above; conditions: HeLa MKP-3 transfected, phospho-Erk imaging KS statistic, at 10 µM, stronger effect = higher value
[5] = target: Voltage-gated potassium channel subunit beta-2 (Rattus norvegicus) (UniProt P62483); test: KvBeta enzyme negative modulators, primary screen, biochemical, NADPH fluorescence (AID 622); conditions: recombinant KvBeta, 4-cyanobenzaldehyde reduction, at 10 µM, stronger effect = higher value;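 note: slope of raw intensity against log time taken from 70 to 1610 s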
[6] = target: Voltage-gated potassium channel subunit beta-2 (Rattus norvegicus) (UniProt P62483); test: KvBeta positive modulators, primary screen, biochemical, NADPH fluorescence (AID 623;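 active = NADPH fluorescence slope more negative than the mean of all samples by about 3 SD, 99.7% confidence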;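 note: fluorescence intensity change per second fitted from 20 to 320 s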); conditions: Recombinant KvBeta, NADPH fluorescence decrease slope, 10 min; at 10 µM; stronger effect = lower value
[7] = target: Muscarinic acetylcholine receptor M4 (Homo sapiens) (UniProt P08173); test: compounds altering M4/GIRK thallium flux, either direction, primary screen, M4 allosteric agonist project, cell-based, HEK293 M4/GIRK, BTC-AM (AID 625;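 active = fluorescence slope after compound addition differing from the mean of all tested samples at 99.7% confidence, mostly higher but some lower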;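 note: thallium influx through GIRK channels coupled to M4 in HEK293 cells with BTC-AM dye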); conditions: at 10 µM, actives lie on both sides
[8] = inhibitors of larval lipid processing in zebrafish, primary screen, whole organism, PED6 fluorescence, gall bladder and intestine (AID 686;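 active = a full or partial loss of lipid-probe fluorescence in the fish gall bladder, intestine or both, judged by eye; inactive = no fluorescence loss, or compound toxic to the fish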;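 note: larvae 5 to 7 days old with five fish per well; signal comes from phospholipase A2 cleavage of quenched PED6 carried via bile; overnight exposure to compound and PED6 before scoring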); conditions: Zebrafish larvae PED6 lipid processing, fluorescence scoring
[9] = inhibitors of Chlamydomonas gravitaxis, primary screen, whole organism, Chlamydomonas reinhardtii, WT vs cilia-less mutant, absorbance, 96-well (AID 463189;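 active = inhibition at or above 50% relative to wild type and mutant plate controls; inactive = inhibition below 50%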;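 note: 0% = wild type cc124 cells in DMSO and 100% = ciliumless bld1 mutant cells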); conditions: OD600 absorbance, 2 days, at 10 µM, stronger effect = higher value
[10] = inhibitors of mutant huntingtin aggregation, primary screen, imaging, exon1htt(103Q)mCFP cells, high-content imaging (AID 483;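 active = visual image review flags a hit and inhibition of aggregation exceeds 20%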;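 note: compound exposure lasted 3 days before fixation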;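 for nuclei count: percent of the per-plate median nuclei count of sample wells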); conditions: exon1htt(103Q)mCFP cell line, aggregate imaging, at 2 µM; inhibition of aggregation: stronger effect = higher value; nuclei count: measured here: cell count, toxicity
[11] = target: Alpha-2C adrenergic receptor (Homo sapiens) (UniProt P18825); test: modulators of alpha2C/GIRK thallium flux, primary screen, cell-based, HEK293 alpha2C/GIRK1/2 (AID 624;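 active = fluorescence slope after compound addition differing from the mean of all screened samples at 99.7% confidence, in either direction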;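 note: slope of fluorescence ratio to pre-addition baseline per second over 15 to 24 s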); conditions: thallium flux BTC fluorescence, at 10 µM, actives lie on both sides
[12] = inhibitors of Sendai virus-induced IRF3 signaling, primary screen, TLR/RLR signaling modifier project, cell-based, Sendai virus stimulus, luciferase, 10K MLSCN set (AID 602276;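 active = inhibition at or above 50% at 10 µM; inactive = inhibition below 50%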;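 note: firefly luciferase from ISG56 promoter only with Renilla not read in this screen; 0% = Sendai virus plus DMSO and 100% = medium plus DMSO without virus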); conditions: HEK293 RL24 IRF3 luciferase reporter, at 10 µM, stronger effect = higher value
[13] = inhibitors of poly I:C-induced TLR3 signaling, primary screen, cell-based, poly I:C stimulus, luciferase, 10K MLSCN set (AID 602277;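 active = inhibition of the reporter signal at or above 50%; inactive = inhibition below 50%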); conditions: HEK293-TLR3 RL24 IRF3 luciferase reporter, at 10 µM, stronger effect = higher value
[14] = measured here: cell density z-score
[15] = measured here: nuclear c-Myc green intensity z-score
[16] = measured here: nuclear pErk red intensity z-score, stronger effect = higher value

Sequence of Dual specificity protein phosphatase 6 (Homo sapiens) (Q16828 whole entry, looked up): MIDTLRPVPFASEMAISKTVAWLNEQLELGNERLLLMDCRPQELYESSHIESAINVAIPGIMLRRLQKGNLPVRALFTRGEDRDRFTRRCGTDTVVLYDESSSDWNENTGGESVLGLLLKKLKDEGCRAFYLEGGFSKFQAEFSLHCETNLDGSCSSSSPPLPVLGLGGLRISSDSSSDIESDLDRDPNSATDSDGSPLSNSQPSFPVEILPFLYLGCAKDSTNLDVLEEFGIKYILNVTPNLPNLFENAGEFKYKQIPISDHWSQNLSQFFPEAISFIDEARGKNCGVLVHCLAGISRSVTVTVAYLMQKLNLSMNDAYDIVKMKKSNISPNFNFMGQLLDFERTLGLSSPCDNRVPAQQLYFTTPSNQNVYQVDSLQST
Sequence of Alpha-2C adrenergic receptor (Homo sapiens) (P18825 whole entry, looked up): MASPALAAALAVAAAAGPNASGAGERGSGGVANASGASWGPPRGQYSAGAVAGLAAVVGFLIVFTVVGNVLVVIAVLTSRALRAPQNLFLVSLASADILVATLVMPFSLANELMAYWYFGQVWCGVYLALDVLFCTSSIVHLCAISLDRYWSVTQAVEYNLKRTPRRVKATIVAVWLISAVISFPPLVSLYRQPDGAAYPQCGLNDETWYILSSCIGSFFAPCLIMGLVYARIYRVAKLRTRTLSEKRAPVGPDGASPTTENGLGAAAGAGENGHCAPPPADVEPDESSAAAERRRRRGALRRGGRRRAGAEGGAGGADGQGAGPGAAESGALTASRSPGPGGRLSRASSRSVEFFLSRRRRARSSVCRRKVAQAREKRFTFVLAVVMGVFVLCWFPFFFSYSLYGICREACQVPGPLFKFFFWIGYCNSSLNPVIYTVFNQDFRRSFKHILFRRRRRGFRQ
Sequence of Voltage-gated potassium channel subunit beta-2 (Rattus norvegicus) (P62483 whole entry, looked up): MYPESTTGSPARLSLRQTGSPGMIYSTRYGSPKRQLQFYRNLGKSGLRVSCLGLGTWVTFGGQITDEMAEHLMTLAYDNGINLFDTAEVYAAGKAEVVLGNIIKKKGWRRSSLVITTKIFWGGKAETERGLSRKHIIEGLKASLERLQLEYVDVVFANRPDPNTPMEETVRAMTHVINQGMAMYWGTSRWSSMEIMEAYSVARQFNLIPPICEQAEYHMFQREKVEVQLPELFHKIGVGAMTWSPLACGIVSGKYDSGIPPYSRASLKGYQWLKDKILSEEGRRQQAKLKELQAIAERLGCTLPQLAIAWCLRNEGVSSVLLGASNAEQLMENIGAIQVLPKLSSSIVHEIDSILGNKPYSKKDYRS
Sequence of Muscarinic acetylcholine receptor M4 (Homo sapiens) (P08173 whole entry, looked up): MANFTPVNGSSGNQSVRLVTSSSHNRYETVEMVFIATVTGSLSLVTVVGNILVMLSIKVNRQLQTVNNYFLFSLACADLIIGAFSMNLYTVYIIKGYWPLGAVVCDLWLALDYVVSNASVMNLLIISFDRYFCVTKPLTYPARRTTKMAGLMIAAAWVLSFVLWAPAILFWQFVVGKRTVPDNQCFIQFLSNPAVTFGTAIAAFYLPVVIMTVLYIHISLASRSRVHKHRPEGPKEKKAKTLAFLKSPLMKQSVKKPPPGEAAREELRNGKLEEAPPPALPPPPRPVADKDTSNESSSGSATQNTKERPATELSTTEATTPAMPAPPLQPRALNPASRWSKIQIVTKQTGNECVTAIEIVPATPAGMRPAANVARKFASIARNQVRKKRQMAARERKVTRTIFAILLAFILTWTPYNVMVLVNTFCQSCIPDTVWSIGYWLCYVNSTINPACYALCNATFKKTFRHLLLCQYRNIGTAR

Structure (SMILES)	cell count [1]	inhibition [1]	inhibition [2]	nuclei count [2] [%]	z-score [3, 14]	z-score [3, 15]	z-score [3, 16]	inhibition [4]	fluorescence slope [5]	NADPH fluorescence slope [6]	fluorescence slope [7]	outcome [8]	inhibition [9]	inhibition of aggregation [10]	nuclei count [10] [%]	slope [11]	inhibition [12]	inhibition [13]
CNC(=O)N(C)c1nnc(C(C)(C)C)s1	642	-6.4% (inactive)	-26% (inactive)	73.8	-3.07	0.0042	-1.4	11.9% (inactive)	-0.502 (inactive)	-9.9e-05 (inactive)	0.00657 (inactive)	inactive	119% (active)	–	–	–	–	–
Nc1c(C(=O)NCc2ccco2)c2nc3ccccc3nc2n1Cc1ccc(F)cc1	678	12.5% (inactive)	-9% (inactive)	108	0.15	1.06	-0.878	-7.67% (inactive)	-0.236 (inactive)	-1e-05 (inactive)	0.00698 (inactive)	inactive	34.8% (inactive)	–	–	–	–	–
C=CCOC(=O)C1=C(C)OC(N)=C(C#N)C12C(=O)N(CN1CCOCC1)c1ccccc12 (stereo not given)	388	0.7% (inactive)	-73.4% (inactive)	88.4	-0.108	0.314	1.06	-4.59% (inactive)	-0.515 (inactive)	2.9e-05 (inactive)	0.00467 (inactive)	inactive	39.6% (inactive)	–	–	–	–	–
O=C(O)C1(c2ccc(Cl)cc2)CCC1	433	7.5% (inactive)	-422% (inactive)	158	–	–	–	–	-0.461 (inactive)	2.3e-05 (inactive)	–	–	–	1.5% (inactive)	104	0.00643 (inactive)	12.9% (inactive)	21.3% (inactive)
Cc1ccc(C(=O)C2CN3CCC2CC3)cc1 (stereo not given)	882	-7.3% (inactive)	-84.2% (inactive)	111	–	–	–	–	-0.441 (inactive)	-2.3e-05 (inactive)	–	–	–	-13.1% (inactive)	103	0.00351 (inactive)	11.9% (inactive)	43.4% (inactive)
COc1ccc(CCn2c(O)c(C=NCc3cccnc3)c(=O)[nH]c2=O)cc1OC	716	-1.7% (inactive)	72.3% (active)	90.2	–	–	–	–	-0.629 (inactive)	1.1e-05 (inactive)	–	–	–	-17.3% (inactive)	111	0.00366 (inactive)	19.4% (inactive)	18.7% (inactive)
CC(=NCCCO)c1c(O)n(Cc2ccccc2)c(=O)[nH]c1=O	374	-1.2% (inactive)	-197% (inactive)	130	–	–	–	–	-0.384 (inactive)	-3.6e-05 (inactive)	–	–	–	-15.8% (inactive)	113	0.00369 (inactive)	13% (inactive)	11% (inactive)
c1cncc(CNC2=NCCCCC2)c1	315	2.9% (inactive)	-154% (inactive)	127	–	–	–	–	-0.469 (inactive)	-0.000124 (inactive)	–	–	–	2.4% (inactive)	114	0.0069 (inactive)	5.89% (inactive)	24.1% (inactive)
COC(=O)C1C2c3ccccc3OC1(C)N=c1s/c(=C/c3cnn(C)c3C)c(=O)n12 (stereo not given)	469	10.9% (inactive)	-82.7% (inactive)	112	–	–	–	–	-0.332 (inactive)	-4.9e-05 (inactive)	–	–	–	0.9% (inactive)	115	0.00428 (inactive)	15.6% (inactive)	23.4% (inactive)
Cc1ccc2nc(N3CCN(C)CC3)[nH]c2c1	369	-15.9% (inactive)	5.8% (inactive)	97.7	–	–	–	–	-0.506 (inactive)	4.2e-05 (inactive)	–	–	–	5.5% (inactive)	87.6	0.00535 (inactive)	-66.5% (inactive)	-98.1% (inactive)
N=C(N)c1c(O)n(C2CCCCC2)c(=O)n(C2CCCCC2)c1=O	460	-13.4% (inactive)	-11% (inactive)	89.8	–	–	–	–	-0.502 (inactive)	-1.1e-05 (inactive)	–	–	–	-10.9% (inactive)	102	0.00599 (inactive)	16.7% (inactive)	31.3% (inactive)
COc1ccccc1-n1c(O)c(C=NCc2ccc3c(c2)OCO3)c(=O)[nH]c1=O	758	-13.8% (inactive)	-117% (inactive)	124	–	–	–	–	-0.611 (inactive)	-5.6e-05 (inactive)	–	–	–	-35.1% (inactive)	121	0.00662 (inactive)	2.15% (inactive)	9.73% (inactive)
CCCCCCOc1ccc(CN2CCN(C)CC2)cc1	302	-5% (inactive)	-127% (inactive)	128	–	–	–	–	-0.46 (inactive)	-0.000138 (inactive)	–	–	–	2.1% (inactive)	107	0.00769 (inactive)	25.8% (inactive)	8.4% (inactive)
CN1C(=O)N(C)C(=O)C2(Cc3ccccc3N3CCOCC32)C1=O (stereo not given)	547	-5.7% (inactive)	-43.9% (inactive)	148	–	–	–	–	-0.363 (inactive)	3.8e-05 (inactive)	–	–	–	-30.5% (inactive)	92.5	0.00653 (inactive)	16.2% (inactive)	24.6% (inactive)
